Only some compounds are listed: those with a hit (about 7.6% of all), similar ones and a draw of the others.
Cy5 interf NS3h – enhances or quenches Cy5 fluorescence in NS3h assay; Cy5-dT15 DNA with NS3h, fluorescence interference; actives lie on both sides; signal over control mean, under 1 quenches; fluorescence interference ratio at 100 µM; 16,000 compounds, 6% hits;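 active = compound fluorescence over control fluorescence at most 0.8, a quencher, or at least a set upper limit, an enhancer; inactive = ratio between 0.8 and the set upper limit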
HCV NS3h FP – blocks HCV NS3 helicase binding to DNA; NS3h Cy5-dT15 DNA binding, fluorescence polarization; inhibition, % at 100 µM; 16,000 compounds, 1.6% hits;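 active = inhibition above the average over every tested compound plus 3 SD, cut at about 40% in these data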
* marks the source's active call; other numbers are inactive results.

SMILES	Cy5 interf NS3h	HCV NS3h FP
O=S(=O)(Nc1nc2ccccc2nc1Nc1ccccc1)c1ccccc1	0.97	15
COc1ccc(OC)c(NC(=O)CN(c2cc(OC)ccc2OC)S(C)(=O)=O)c1	1	-3
COc1ccc(CC(=O)O/N=C(/N)c2cccnc2)cc1OC	1.1	0
C=CCNC(=O)CN(c1ccc(OC)cc1)S(=O)(=O)c1ccc(C)cc1	0.99	5
Cc1cc(Cl)ccc1OCC(=O)Nc1ccc(Br)cn1	0.76*	12
O=C1NC(=O)N(c2ccc(Cl)cc2)C(=O)/C1=C\c1ccc(-c2ccccc2[N+](=O)[O-])o1	1	1
CS(=O)(=O)N(Cc1ccc(C(=O)NCCSc2ccccn2)cc1)c1ccccc1	1.1	18
C=CCOc1ccc(/C=C(\C(=O)c2ccc(C)cc2)c2nc3ccccc3o2)cc1	0.97	20
NC(=O)CN1C(=O)/C(=C2\SC(=S)N(Cc3ccccc3)C2=O)c2ccccc21	0.8*	7
Cc1cccc(C2=N/C(=C/c3ccc([N+](=O)[O-])cc3)C(=O)N2c2ccc(O)cc2)c1	0.97	15
COc1ccc(C2=N/C(=C/c3ccc([N+](=O)[O-])cc3)C(=O)N2c2ccc(O)cc2)cc1	0.79*	16
O=C(Nc1nnc(Cc2ccc(Cl)cc2)s1)c1ccccc1F	0.7*	25
CN(C)c1ccc(NC(=O)c2ccc(Cl)c([N+](=O)[O-])c2)cc1	0.32*	44*
O=C1S/C(=C/c2ccc(Cl)cc2Cl)C(=O)N1c1ccccc1	0.99	3
Cc1cc2ncn(C(=O)c3ccc([N+](=O)[O-])cc3)c2cc1C	0.94	7
Cc1cc(Nc2cc(Cl)cc(Cl)c2)n2ncnc2n1	0.91	-1
COC(=O)C1=C(C)NC2=C(C(=O)c3ccccc32)C1c1ccc(-c2ccc([N+](=O)[O-])cc2OC)o1 (stereo not drawn)	1.1	19
O=[N+]([O-])c1ccc(N2CCN(S(=O)(=O)c3ccccc3)CC2)cc1Sc1cccc2cccnc12	0.97	14
N/C(Cc1cccc2ccccc12)=N/OC(=O)c1ccco1	1.1	17
COc1ccc(/C=C/C(=O)c2ccc(Cl)cc2)cc1	0.94	4
C=CCCCC(=O)Nc1ccc(-c2ccc(NC(=O)CCCC=C)cc2)cc1	0.94	8
COc1cc(C(=O)NCc2ccc(C)cc2)c([N+](=O)[O-])cc1OC	0.69*	16
O=C(CCN1C(=O)/C(=C/c2ccc(Cl)cc2)SC1=S)Nc1nccs1	1	13
C=CCN1C(=O)NC(=O)C(=Cc2ccc(C(C)C)cc2)C1=O	0.99	6
O=c1oc(-c2cccnc2)nc2ccccc12	1	3
SMILES	Cy5 interf NS3h	HCV NS3h FP
O=C1NC(=O)C(=Cc2ccc(-c3cc(Cl)c([N+](=O)[O-])cc3Cl)o2)C(=O)N1	0.04*	-141
CC(O)c1ccc(NC(=O)c2cnn3c2NC(c2cccs2)CC3C(F)(F)F)cc1 (stereo not drawn)	1	5
COc1ccc(NC(=O)CN(c2ccc(Cl)cc2)S(=O)(=O)c2ccccc2)cc1	1	11
Cc1ccc(C(=O)/C=C2\C(=O)Nc3ccccc32)cc1	0.95	15
Cc1ccc(/C=C2/SC(=S)NC2=O)s1	0.79*	13
O=C(Nc1ccc(O)cc1)c1ccc2c(c1)C(=O)N(c1ccc([N+](=O)[O-])cc1)C2=O	0.65*	0
CCOC(=O)c1ccccc1NC(=O)CN(c1ccc(C)cc1)S(C)(=O)=O	0.81	42*
Cc1ccc([N+](=O)[O-])cc1N1C(=O)C2C3C=CC(CC3)C2C1=O (stereo not drawn)	0.88	18
O=C(c1ccc([N+](=O)[O-])cc1)N1CCN(C(=O)c2ccccc2F)CC1	1.1	-1
COc1ccccc1N(CC(=O)Nc1cc(C)ccc1C)S(=O)(=O)c1ccccc1	0.96	13
COC(=O)c1ccccc1NC(=O)CN(c1ccc(C)cc1)S(=O)(=O)c1ccc(F)cc1	1.1	-4
COc1ccc(N(CC(=O)Nc2ccc(C(=O)N3CCOCC3)cc2)S(=O)(=O)c2ccccc2)cc1	0.72*	13
O=C1N/C(=N\N=C/c2ccco2)SC1Cc1ccc(Cl)cc1Cl (stereo not drawn)	1.1	10
Cc1cc(Nc2ccc(C)c(Cl)c2)n2ncnc2n1	0.74*	15
O=c1cc(-c2ccccc2)nc2cc(-c3cccs3)[nH]n12	1.2	57*
CC(=O)Nc1ccc(C(=O)N2CC(C)CC(C)C2)cc1 (stereo not drawn)	0.69*	4
Cc1ccc2nsnc2c1NC(=O)c1ccc(-c2cccc([N+](=O)[O-])c2)o1	1.1	-2
COc1ccccc1C(=O)N1CCN(C(=O)c2ccc([N+](=O)[O-])cc2)CC1	1	-4
CC(=O)Oc1ccc(-c2cccc(NC(=O)c3ccc4c(c3)Cc3ccccc3-4)c2)cc1	0.91	22
Cc1ccc(C(=O)O/N=C(/N)c2ccc(Br)cc2)cc1[N+](=O)[O-]	0.78*	18
Clc1ccc(-c2nc(-c3cccnc3)no2)c(Cl)c1	1.1	9
O=c1c2c(-c3ccccc3)csc2ncn1/N=C\c1ccccn1	1.1	10
O=C(Nc1ccc2ccccc2c1)c1ccc(-c2cccc(Cl)c2)o1	0.94	5
